Results as given in PubChem BioAssay (NCI).
About 79,000 compounds went through this panel and 15% of them were active in at least one assay; those are over-represented in the sample as a whole. Cut-off read from the data, not from the text of the source: active = growth inhibition above about 70%; inactive = the rest.

Experiments:
[1] = NCI Yeast Anticancer Drug Screen. Data for the rad50 strain (AID 155);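 note: 0% = growth of vehicle-only cultures of the same strain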; details: S. cerevisiae rad50 strain growth inhibition; at 50.0 µM; stronger effect = higher value
In short: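 A DNA repair-deficient yeast mutant serves as the test organism; compound-induced growth inhibition is calculated against vehicle-treated cells.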

[2] = NCI Yeast Anticancer Drug Screen. Data for the mec2-1 strain (AID 157); details: S. cerevisiae mec2-1 strain, at 50.0 µM, stronger effect = higher value
In short: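 Compounds were applied to mec2-1 yeast cells. Their growth was then compared with that of vehicle-treated cultures to give growth inhibition.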

[3] = NCI Yeast Anticancer Drug Screen. Data for the sgs1 mgt1 strain (AID 161);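 note: 0% = growth of cultures given vehicle only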; details: S. cerevisiae sgs1 mgt1 strain, at 50.0 µM, stronger effect = higher value
In short: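 This yeast growth screen uses a strain with defined DNA-repair lesions; compound-treated growth is compared with vehicle-treated growth.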

[4] = NCI Yeast Anticancer Drug Screen. Data for the cln2 rad14 strain (AID 165);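 note: 0% = growth equal to vehicle treated cultures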; details: S. cerevisiae cln2 rad14 strain, at 50.0 µM, stronger effect = higher value
In short: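 Strain: cln2 rad14 yeast, altered in cell cycle control and DNA damage repair. Read-out: growth inhibition vs vehicle.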

[5] = NCI Yeast Anticancer Drug Screen. Data for the bub3 strain (AID 167); details: S. cerevisiae bub3 mutant strain, at 50.0 µM, stronger effect = higher value
In short: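 Inhibition values come from growth of compound-treated mutant yeast normalised to vehicle-treated controls.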

[6] = NCI Yeast Anticancer Drug Screen. Data for the mlh1 rad18 strain (AID 175); details: S. cerevisiae mlh1 rad18 strain growth inhibition; at 50.0 µM; stronger effect = higher value
In short: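 A repair-deficient yeast strain is exposed to test compound, and growth is scored relative to vehicle-treated controls.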

Measured: growth inhibition

Cc1ccc(N=Cc2cccs2)c(Br)c1
inactive: [1] -5.7% | [2] -20.1% | [3] -0.2% | [4] 6.4% | [5] -0.95% | [6] 5.95%

CC(NC(=O)c1ccccc1)C(=O)O (stereo unspecified)
inactive: [1] 25.4% | [2] -6.4% | [3] -26.6% | [4] -24.2% | [5] 0.6% | [6] 27.7%

CCCCCCCCCCCCCCCCCCNC(=O)Nc1cc(C(C)C)ccc1C
inactive: [1] -13.3% | [2] -22.1% | [3] -14.8% | [4] -47.1% | [5] -2.7% | [6] -30.6%

N#Cc1ccc(/C=C\c2ccc(C#N)cc2)cc1
inactive: [1] -8.2% | [2] 5.05% | [3] 4.45% | [4] 6.05% | [5] 1.2% | [6] -11.1%

CCC1N(C)CCCN1C
inactive: [1] 9.25% | [2] -2.9% | [3] 10.2% | [4] 0.95% | [5] 0.9% | [6] 6.55%

CCCNC(=O)c1ccc(Cl)cc1Cl
inactive: [1] 29.8% | [2] 7.85% | [3] 18.4% | [4] -12.2% | [5] -12.5% | [6] 27.1%

CCCCOc1ccc(N)cn1
inactive: [1] -5.05% | [2] -4.85% | [3] 6.15% | [4] -16.4% | [5] 32.7% | [6] -5.45%

CN1NC(c2ccccc2)=NN=C1c1ccccc1
inactive: [1] -8.5% | [2] 21.9% | [3] 11.3% | [4] 0.75% | [5] 15.8% | [6] 3.65%

CC(C(=O)c1ccccc1)C(O)(C(F)(F)F)C(F)(F)F (stereo unspecified)
inactive: [1] -5.15% | [2] 2.6% | [3] 4.25% | [4] -24.4% | [5] -0.85% | [6] -9.05%

Cn1cnc([N+](=O)[O-])c1Sc1nc(N)nc2c1ncn2C1OC(CO)C(O)C1O (stereo unspecified)
inactive: [1] -9.3% | [2] 20.3% | [3] 15.6% | [4] 25.1% | [5] 14.2% | [6] -8.5%

CC(C)(C)C1=CC(=O)CCC1
inactive: [1] -37.6% | [2] -31.2% | [3] -16.4% | [4] -8.1% | [5] -26.9% | [6] 5.65%

Cc1cc(C)c(NC(=O)C(Br)C(Br)c2ccccc2)c(C)c1 (stereo unspecified)
inactive: [1] 11.6% | [2] -5.6% | [3] 5.1% | [4] 23.8% | [5] 2.15% | [6] 21.4%

Cc1ccc(C2=NO[C@@H]3C(=O)N(c4ccc(Cc5ccc(N6C(=O)[C@H]7C(c8ccc(C)cc8)=NO[C@H]7C6=O)cc5)cc4)C(=O)[C@H]23)cc1
inactive: [1] -0.4% | [2] 30.1% | [3] 29.1% | [4] 32.4% | [5] 31.1% | [6] 20.1%

CC(C)=CCOc1cc(NC(=S)c2ccsc2C)ccc1Cl
inactive: [1] -40.6% | [2] -24.6% | [3] -34.1% | [4] -22.4% | [5] -19.1% | [6] -36.3%

CCCCCCC(/C=N\N=C\c1ccco1)=C\c1ccccc1
inactive: [1] -2.7% | [2] 6.15% | [3] 1.25% | [4] 2.75% | [5] 16.9% | [6] -7.8%

[N-]=[N+]=NC(=O)c1cnn(-c2ccccc2)c1N
inactive: [1] 9.65% | [2] 18.9% | [3] 9.4% | [4] -27.4% | [5] 14.6% | [6] 2.2%

CCOc1c(OC)cc(C2c3cc4c(c(OCC)c3CC3COC(=O)C32)OCO4)cc1OC (stereo unspecified)
inactive: [1] 36.8% | [2] 16.1% | [3] 48.6% | [4] 28.1% | [5] 19.8% | [6] 0.25%

N#CS[C@@H]1CCC[C@H]1O
inactive: [1] -0.85% | [2] -6.25% | [3] -18.5% | [4] -18% | [5] 1.65% | [6] -20.1%

N#Cc1ccc(NC(=O)C(CC(=O)OCc2ccccc2)NC(=O)OCc2ccccc2)cc1 (stereo unspecified)
inactive: [1] -2.75% | [2] 4.65% | [3] 3.85% | [4] 7.3% | [5] 50.8% | [6] -8.05%

O=C(/C=C/c1ccccc1O)c1ccccc1
inactive: [1] -22.8% | [2] -15.7% | [3] 3.2% | [4] 1.9% | [5] -5.2% | [6] -24.6%

COc1cccc(-c2ccccc2)c1
inactive: [1] 7.35% | [2] 10.9% | [3] -11.3% | [4] 3.2% | [5] 14.6% | [6] -16.6%
